Data as given in the supplement of paper PMC10338343.
± gives the standard deviation.

Assays:
[1] = system: MILI (PIWIL2) piRISC loaded with piRNA #1 (26 nt); experiment: pre-steady-state target cleavage rate (min^-1); guide: piRNA #1 5'p-UGAGGUAGUAGGUUGUAUAGUAUCCA; higher = faster piRNA-guided slicing of the target; settings: auxiliary factor: 500 nM mouse GTSF1
In short: (§1)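 The pre-steady-state cleavage rate was obtained by Cleave-'n-Seq with a burst-and-steady-state fit. A transcribed, DNA-blocked target RNA library (0.1 nM) was mixed with 1 nM active affinity-purified piRISC carrying one synthetic guide, with or without 500 nM GTSF1 partner protein, in HEPES–potassium acetate buffer at 33 °C for 0–8 or 0–960 min. Uncleaved targets were sequenced and normalised to depth and to weakly complementary targets, with three trials pooled and k3 capped at 0.0001 min^-1.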

[2] = system: EfPiwi piRISC loaded with piRNA #1 (26 nt); experiment: pre-steady-state target cleavage rate (min^-1); auxiliary factor: 500 nM Ephydatia muelleri Gtsf1; guide: piRNA #1 5'p-UGAGGUAGUAGGUUGUAUAGUAUCCA; MIWI and MILI are mouse PIWI proteins and EfPiwi is from a freshwater sponge; tags in brackets are library labels; higher = faster piRNA-guided slicing of the target
In short: as §1

Sequence	pre-steady-state target cleavage rate [1]	pre-steady-state target cleavage rate [2]
GGAGACCAUACUAUACAACCUUCUUCCUCA	0.00848 ± 0.0038	0.00613 ± 0.0044
GGAGACCAUACUAUACAACCUACUUGCUCA	0.13 ± 0.032	0.00354 ± 0.002
GGAGACCAUACUCAUACAACCUACUACCUCA	0.119 ± 0.013	0.0108 ± 0.0052
GGAGUGGUUUCUAUACAACCUACUACCUCA	0.148 ± 0.0079	0.00603 ± 0.0034
GGAGACGAUACUAUACAACCUACAUCCUCA	0.05 ± 0.011	0.00353 ± 0.0014
GGAGACGAUACUAUACAUCGUACUACCUCA	0.0496 ± 0.0064	0.00254 ± 0.0012
GGAGUGGAUAGUAUACAACCUACUACCUCA	0.0868 ± 0.0069	0.00712 ± 0.0031
GGAGACCUAUGUAUACAACCUACUACCUUA	0.0696 ± 0.0086	0.00547 ± 0.0039
GGAGAGCAAACUAUACAACCUACUACCUCA	0.113 ± 0.019	0.0127 ± 0.0059
GGAGACGAUACUAUAUAACCUACUACCUCA	0.205 ± 0.011	0.0091 ± 0.0042
GGAGUGGAUACUAUACAACCUACUAGCUCA	0.0481 ± 0.0088	0.00429 ± 0.0016
GGAGACCUAUCUAUACAACCUACUGCCUCA	0.0855 ± 0.013	0.00997 ± 0.0044
GGAGACCUUUCUAUACAUCCUACUACCUCA	0.158 ± 0.013	0.00708 ± 0.0041
GGAGAGGAAACUUUACAACCUACUACCUCA	0.224 ± 0.031	0.0107 ± 0.0049
GGAGACCUAACUAUACAUCCUACUACCUCA	0.239 ± 0.028	0.00745 ± 0.0028
GGAGUGGAUUGAAUACAACCUACUACCUCA	0.0713 ± 0.0073	0.00637 ± 0.0044
GGAGACGAUACUAUACAACCUACCACCUCA	0.122 ± 0.018	0.00631 ± 0.0033
GGAGACGAUCCUAUACAACCUACUACCUCA	0.174 ± 0.025	0.0157 ± 0.0085
GGAGACGAUUCUAUACAACCUAGUACCUCA	0.07 ± 0.011	0.00392 ± 0.0022
GGAGACCAUACUAUACAACCUUCUACCUGA	0.00324 ± 0.0032	0.00624 ± 0.0044
GGAGAGGAUACUAUACAAGCUUCUACCUCA	0.0253 ± 0.0037	0.0045 ± 0.0024
GGAGACCUUACGUAUACAACCUACUACCUCA	0.0406 ± 0.0063	0.00861 ± 0.0055
GGAGUGGAUGCUAUACAACCUACUACCUCA	0.152 ± 0.022	0.0921 ± 0.046
GGAGACGAUACUAUACAACCUACUUCGUCA	0.0101 ± 0.0048	0.00672 ± 0.0024
GGAGUGGAUACGUAUACAACCUACUACCUCA	0.111 ± 0.0099	0.082 ± 0.03
GGAGACCUAUCUUUUCAACCUACUACCUCA	0.0272 ± 0.0082	0.00766 ± 0.0047
GGAGUGGAAUACUAUACAACCUACUACCUCA	0.165 ± 0.0081	0.122 ± 0.045

Sequence	pre-steady-state target cleavage rate [1]	pre-steady-state target cleavage rate [2]
GGAGAGGAUACUAUUCAACCUUCUACCUCA	0.00949 ± 0.0023	0.0031 ± 0.0028
GGAGACCUAUGAAUACAACCUACUACCUCU [g2:g18:cont:t1U]	0.0139 ± 0.0044	0.688 ± 0.25
GGAGUGGAUACUAUACAACGUACAACCUCA	0.0258 ± 0.0036	0.00367 ± 0.0016
GGAGACCUAACCUAUACAACCUACUACCUCA	0.107 ± 0.056	0.0868 ± 0.028
GGAGUGGAUACUAUACUACCAACUACCUCA	0.00975 ± 0.0022	0.00428 ± 0.002
GGAGUGGAUACUAUACAACCUACUCACCUCA	0.166 ± 0.02	0.00247 ± 0.0014
GGAGACCAUACAAUACAACCUACUACCUCA	0.189 ± 0.023	0.0108 ± 0.0032
GGAGACGAUACUAUUCAACCAACUACCUCA	0.00612 ± 0.0026	0.00444 ± 0.002
GGAGACCUAAGUAAACAACCUACUACCUCA	0.0128 ± 0.0033	0.00575 ± 0.004
GGAGACGAUUCUAUACAACCUACUACCUGA	0.167 ± 0.021	0.00463 ± 0.0026
GGAGACCAUACUAUACAACUUACUACCUCA	0.0165 ± 0.0023	0.00338 ± 0.0027
GGAGACGAUACUAUACAACCUACGUACCUCA	0.108 ± 0.013	0.00418 ± 0.0019
GGAGACCUAAUCUAUACAACCUACUACCUCA	0.11 ± 0.024	0.297 ± 0.099
GGAGUGGAUAGUAUACAACCUACUACGUCA	0.0386 ± 0.0083	0.00277 ± 0.0018
GGAGACCUUACUAUACAAGCUACUACCUCA	0.225 ± 0.015	0.00386 ± 0.002
GGAGAGGAAACUAAACAACCUACUACCUCA	0.229 ± 0.03	0.00466 ± 0.0036
GGAGACCUAUCUCUACAACCUACUACCUCA	0.0688 ± 0.0068	0.00937 ± 0.0045
GGAGACCAUACUAUACAACGUACUAGCUCA	0.00786 ± 0.0034	0.00358 ± 0.0035
GGAGACGAUACUAUACAACCUACUAGCUGA	0.0101 ± 0.0055	0.00481 ± 0.0027
GGAGAGGAAACUAUACUACCUACUACCUCA	0.239 ± 0.025	0.00544 ± 0.0027
GGAGACGAUUACUAUACAACCUACUACCUCA	0.147 ± 0.0094	0.0159 ± 0.0066
GGAGACCUUACUAUACAACUUACUACCUCA	0.0242 ± 0.0054	0.00902 ± 0.0051
GGAGAGGAUACUUUACAACCUAGUACCUCA	0.0146 ± 0.0048	0.00261 ± 0.0016
GGAGUGGAUACUAAACAACCUACUACCACA	0.113 ± 0.011	0.003 ± 0.0021
GGAGUCGAUACUAUACAACCUUCUACCUCA	0.00775 ± 0.0022	0.00622 ± 0.0028
GGAGACCAUACUAUACAACCUACUACGAGA	0.0759 ± 0.019	0.00579 ± 0.0027
GGAGACCUUACUUAUACAACCUACUACCUCA	0.0994 ± 0.014	0.00736 ± 0.0041
